# Data as given in PubChem BioAssay (Tox21).
# Inconclusive results are not listed. Where a call stands in place of a potency, no number is given. The source made the active and inactive calls. Calls come from the whole dose curve.
# Target: Acetylcholinesterase (Homo sapiens) (UniProt P22303)
# Test: Acetylcholinesterase (AChE) small molecule antagonists: colormetric cell-based qHTS assay (AID 1347395); note: nearly all actives have a fitted effect of over 30% in size
# Settings: SH-SY5Y cells AChE activity, colorimetric (Ellman); series mostly up to 115 µM
# Text: National Center for Advancing Translational Sciences [NCATS]
# Division of Preclinical Innovation [DPI]
# U.S. Environmental Protection Agency [EPA]
# National Institutes of Environmental Health Sciences [NIEHS]
# National Toxicology Program [NTP]
# U.S. Food and Drug Administration [FDA]
# Acetylcholinesterase (AChE) is the primary cholinesterase in the body that hydrolyzes a key neurotransmitter, acetylcholine. Inhibition of AChE activity can lead to neurotoxicity. The known inhibitors include organophosphorous pesticides (OP), chemical warfare agents, drugs, and various phytochemicals.
# A homogenous cell-based assay using the Amplite Colormetric acetylcholinesterase assay kit (AAT Bioquest, Sunnyvale, CA) was used to evaluate the chemicals in the Tox21 10K library that inhibit AChE activity. The assay uses 5, 5-dithiobis-(2-nitrobenzoic acid) (DTNB) to quantify the thiocholine produced from the hydrolysis of acetylthiocholine by AChE from the SH-SY5Y cells.
# Tox21 Assay Protocol Summary:
# For the cell-based AChE assay, 2,000 SH-SY5Y cells in 4 uL/well were dispensed into black, clear-bottom 1536-well plates using a Multidrop Combi dispenser (Thermo Scientific, MA). The assay plates were incubated overnight at 37 C to allow cells to attach to the wells, followed by the transfer of 23 nL of compound or DMSO (vehicle control) by a Pintool Station (Wako Automation, CA). The plates were incubated for 30 min at 37 C and 5% CO2, followed by the addition of 4 uL of detection cocktail solution (DTNB, acetylthiocholine) into each well using a Flying Reagent Dispenser (Beckman Coulter, CA) and then 90 min incubation at 37 C.
# Potency is the fitted concentration of half-maximal effect.
# Acetylcholinesterase (Homo sapiens), sequence (P22303 whole entry, looked up): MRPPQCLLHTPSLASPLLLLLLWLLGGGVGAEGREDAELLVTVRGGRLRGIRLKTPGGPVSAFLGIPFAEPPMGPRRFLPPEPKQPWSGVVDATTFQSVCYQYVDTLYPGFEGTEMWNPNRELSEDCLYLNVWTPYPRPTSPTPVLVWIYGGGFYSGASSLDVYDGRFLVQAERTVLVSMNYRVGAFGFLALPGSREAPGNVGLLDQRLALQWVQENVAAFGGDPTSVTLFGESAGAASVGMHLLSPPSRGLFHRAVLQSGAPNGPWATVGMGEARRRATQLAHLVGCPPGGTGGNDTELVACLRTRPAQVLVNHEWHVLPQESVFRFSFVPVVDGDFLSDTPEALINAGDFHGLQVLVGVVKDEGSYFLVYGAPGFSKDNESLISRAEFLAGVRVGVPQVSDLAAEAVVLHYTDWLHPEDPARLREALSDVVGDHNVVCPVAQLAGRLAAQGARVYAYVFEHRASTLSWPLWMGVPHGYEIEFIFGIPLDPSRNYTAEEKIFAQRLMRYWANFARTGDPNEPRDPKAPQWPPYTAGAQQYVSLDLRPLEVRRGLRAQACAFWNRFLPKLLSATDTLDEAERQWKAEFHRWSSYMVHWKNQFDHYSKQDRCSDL
row,Structure (SMILES),Potency
1,C=CC(=O)N(C)C,inactive
2,CCC(C)c1cc(C(C)(C)C)cc(-n2nc3ccccc3n2)c1O (stereo not given),inactive
3,Cc1cccc(OP(=O)(Oc2cccc(C)c2)Oc2cccc(C)c2)c1,inactive
4,CC(C)C1CCC(Cc2ccc(Cl)cc2)C1(O)Cn1cncn1 (stereo not given),inactive
5,O=C(CBr)c1ccc(O)cc1,inactive
6,ClC1=C(Cl)[C@]2(Cl)[C@@H]3[C@@H](Cl)[C@@H](Cl)C[C@@H]3[C@@]1(Cl)C2(Cl)Cl,inactive
7,OC(Cc1ccccc1Cl)(Cn1cncn1)C1(Cl)CC1 (stereo not given),inactive
8,CC(=O)O[C@H]1CC[C@@]2(C)C(=CC[C@@H]3[C@@H]2CC[C@]2(C)C(=O)CC[C@@H]32)C1,inactive
9,Clc1ccc(CCC(Cn2ccnc2)Sc2c(Cl)cccc2Cl)cc1 (stereo not given),inactive
10,CN(C)c1ccc(N=Nc2ccccc2)cc1,inactive
11,CC(C)OC(=O)C(O)(c1ccc(Cl)cc1)c1ccc(Cl)cc1,inactive
12,Cc1ccc(CCl)cc1,inactive
13,Fc1cccc(Cl)c1CCl,inactive
14,N#Cc1ccccc1N,inactive
15,CCOCCOC(C)=O,inactive
16,C=CCC1=C(C)C(OC(=O)C2C(C=C(C)C)C2(C)C)CC1=O (stereo not given),inactive
17,O=C(O)c1cc[c]([Hg][Cl])cc1,inactive
18,CC(C)(COCC1CO1)COCC1CO1 (stereo not given),inactive
19,CC(C)CC(C)Nc1ccc(Nc2ccccc2)cc1 (stereo not given),inactive
20,CC(C)OS(C)(=O)=O,inactive

row,Structure (SMILES),Potency
1,CN(C)CCc1c[nH]c2ccc(O)cc12,inactive
2,CC(=[OH+])/C=C(/C)[O-].CC(=[OH+])/C=C(\C)[O-].CC(=[OH+])/C=C(\C)[O-].[Fe],inactive
3,COC12CC[C@@]3(C[C@@H]1C(C)(O)C(C)(C)C)[C@H]1Cc4ccc(O)c5c4[C@@]3(CCN1CC1CC1)[C@H]2O5 (stereo not given in full),inactive
4,O=S(=O)(c1ccc(Cl)cc1)c1ccc(Cl)cc1,inactive
5,Cl/C=C\CCl,inactive
6,[CH3][Hg][Cl],inactive
7,Clc1ccc(Oc2ccccc2)cc1,inactive
8,CC(C)(C)c1ccc(CSc2cnn(C(C)(C)C)c(=O)c2Cl)cc1,inactive
9,Clc1ccc(C(Cl)(Cl)Cl)c(Cl)c1,inactive
10,Nc1c(Oc2ccccc2)cc(O)c2c1C(=O)c1ccccc1C2=O,inactive
11,COC(=O)N(C(=O)N1COC2(C(=O)OC)Cc3cc(Cl)ccc3C2=N1)c1ccc(OC(F)(F)F)cc1 (stereo not given),inactive
12,CCOP(=O)(NC(C)C)Oc1ccc(SC)c(C)c1 (stereo not given),58.6 µM (active)
13,O=[N+]([O-])c1ccc2ccc3cccc4ccc1c2c34,inactive
14,CC1CCC(C(C)C)C(OC(=O)c2ccccc2N)C1 (stereo not given),inactive
15,COP(=O)(CCC(=O)NCO)OC,inactive
16,C[C@H]1CC[C@@H]2[C@@H](C)[C@H]3[C@H](C[C@H]4[C@@H]5CC=C6CC(O[C@@H]7O[C@H](CO)[C@H](O)[C@H](O[C@@H]8O[C@H](CO)[C@@H](O)[C@H](O)[C@H]8O)[C@H]7O[C@H]7O[C@@H](C)[C@H](O)[C@@H](O)[C@H]7O)CC[C@]6(C)[C@H]5CC[C@]34C)N2C1 (stereo not given in full),26 µM (active)
17,O=CC(Br)(Br)Br,inactive
18,CCc1nn(C)c(C(=O)NCc2ccc(C(C)(C)C)cc2)c1Cl,inactive
19,Oc1ccc2ccc3cccc4ccc1c2c34,inactive
20,Oc1ccc(C2(c3ccc(O)cc3)CCCCC2)cc1,inactive
